ChEMBL document CHEMBL1961873, “Compounds: GSK PKIS; Assays: Nanosyn kinase panel” (2012)

Legend:
[1] = biological target: Sphingosine kinase 1 (Homo sapiens) (UniProt Q9NYA1); conditions: at 1 µM;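 also: mean SPHK1 inhibition value reported from the GSK PKIS kinase panel screen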
[2] = biological target: T1, Sphingosine kinase 2 (Homo sapiens) (UniProt Q9NRA0); conditions: at 0.1 µM
T1 sequence (whole entry): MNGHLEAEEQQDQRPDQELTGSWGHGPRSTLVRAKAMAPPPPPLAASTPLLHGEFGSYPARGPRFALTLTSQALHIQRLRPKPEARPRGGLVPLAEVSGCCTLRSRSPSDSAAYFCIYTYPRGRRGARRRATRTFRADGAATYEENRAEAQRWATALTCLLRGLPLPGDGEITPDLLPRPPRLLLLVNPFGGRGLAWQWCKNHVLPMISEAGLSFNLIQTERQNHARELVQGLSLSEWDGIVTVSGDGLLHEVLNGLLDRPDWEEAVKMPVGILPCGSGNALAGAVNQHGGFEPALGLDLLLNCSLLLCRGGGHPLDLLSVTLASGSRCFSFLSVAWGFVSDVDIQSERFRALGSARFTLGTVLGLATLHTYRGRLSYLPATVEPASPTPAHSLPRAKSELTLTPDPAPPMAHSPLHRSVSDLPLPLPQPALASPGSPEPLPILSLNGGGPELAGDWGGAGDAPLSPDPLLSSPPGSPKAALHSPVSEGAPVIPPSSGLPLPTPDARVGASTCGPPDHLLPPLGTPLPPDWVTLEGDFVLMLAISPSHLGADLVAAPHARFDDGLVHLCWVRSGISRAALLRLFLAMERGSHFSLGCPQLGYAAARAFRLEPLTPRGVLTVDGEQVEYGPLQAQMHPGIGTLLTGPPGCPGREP

[3] = biological target: T1, Sphingosine kinase 2 (Homo sapiens); conditions: at 1 µM
[4] = biological target: Casein kinase II subunit alpha (Homo sapiens) (UniProt P68400); conditions: at 0.1 µM
[5] = biological target: Casein kinase II subunit alpha (Homo sapiens) (UniProt P68400); conditions: at 1 µM
[6] = biological target: T2, Inhibitor of nuclear factor kappa-B kinase subunit alpha (Homo sapiens) (UniProt O15111); conditions: at 0.1 µM
T2 sequence (whole entry): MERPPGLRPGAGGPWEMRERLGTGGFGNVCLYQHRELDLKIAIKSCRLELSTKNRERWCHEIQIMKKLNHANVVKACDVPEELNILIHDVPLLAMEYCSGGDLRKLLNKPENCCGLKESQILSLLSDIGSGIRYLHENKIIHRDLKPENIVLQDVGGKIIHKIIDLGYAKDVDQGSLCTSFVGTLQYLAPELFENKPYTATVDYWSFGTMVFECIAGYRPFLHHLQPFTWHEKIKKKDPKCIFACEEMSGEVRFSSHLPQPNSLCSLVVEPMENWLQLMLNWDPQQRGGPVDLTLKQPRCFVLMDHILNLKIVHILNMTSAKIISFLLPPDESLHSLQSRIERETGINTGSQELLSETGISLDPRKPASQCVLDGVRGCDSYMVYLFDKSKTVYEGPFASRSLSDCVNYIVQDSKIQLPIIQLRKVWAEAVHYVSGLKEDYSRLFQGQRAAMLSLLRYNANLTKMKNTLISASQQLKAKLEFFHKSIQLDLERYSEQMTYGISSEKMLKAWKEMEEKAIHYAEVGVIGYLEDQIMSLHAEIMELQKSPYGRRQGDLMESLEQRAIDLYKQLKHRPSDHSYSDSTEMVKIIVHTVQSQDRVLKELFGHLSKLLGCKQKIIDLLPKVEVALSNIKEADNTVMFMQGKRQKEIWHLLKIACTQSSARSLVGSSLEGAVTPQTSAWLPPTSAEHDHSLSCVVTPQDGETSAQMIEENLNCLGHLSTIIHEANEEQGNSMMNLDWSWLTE

[7] = biological target: T2, Inhibitor of nuclear factor kappa-B kinase subunit alpha (Homo sapiens); conditions: at 1 µM
[8] = biological target: T3, Inhibitor of nuclear factor kappa-B kinase subunit beta (Homo sapiens) (UniProt O14920); conditions: at 0.1 µM
T3 sequence (whole entry): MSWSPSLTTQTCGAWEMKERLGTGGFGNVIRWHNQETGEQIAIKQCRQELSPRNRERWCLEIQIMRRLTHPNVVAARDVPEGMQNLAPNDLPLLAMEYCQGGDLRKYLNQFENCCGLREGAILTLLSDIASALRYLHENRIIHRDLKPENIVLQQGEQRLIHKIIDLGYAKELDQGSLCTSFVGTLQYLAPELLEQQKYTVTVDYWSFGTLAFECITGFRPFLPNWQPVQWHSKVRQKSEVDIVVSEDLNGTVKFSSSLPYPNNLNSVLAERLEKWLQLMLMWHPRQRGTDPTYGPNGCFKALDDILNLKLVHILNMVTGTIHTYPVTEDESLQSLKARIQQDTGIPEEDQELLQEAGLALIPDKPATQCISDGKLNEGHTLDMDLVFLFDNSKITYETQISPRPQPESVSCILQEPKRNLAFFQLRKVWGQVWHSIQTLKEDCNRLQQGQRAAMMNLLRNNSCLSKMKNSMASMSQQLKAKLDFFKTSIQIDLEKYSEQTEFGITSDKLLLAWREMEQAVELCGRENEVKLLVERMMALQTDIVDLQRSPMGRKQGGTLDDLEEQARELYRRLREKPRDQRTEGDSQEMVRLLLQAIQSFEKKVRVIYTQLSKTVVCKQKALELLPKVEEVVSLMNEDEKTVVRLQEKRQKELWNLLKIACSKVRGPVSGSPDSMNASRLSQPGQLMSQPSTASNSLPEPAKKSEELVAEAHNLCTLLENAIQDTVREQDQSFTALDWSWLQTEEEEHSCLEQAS

[9] = biological target: T3, Inhibitor of nuclear factor kappa-B kinase subunit beta (Homo sapiens); conditions: at 1 µM
[10] = biological target: T4, Inhibitor of nuclear factor kappa-B kinase subunit epsilon (Homo sapiens) (UniProt Q14164); conditions: at 0.1 µM
T4 sequence (whole entry): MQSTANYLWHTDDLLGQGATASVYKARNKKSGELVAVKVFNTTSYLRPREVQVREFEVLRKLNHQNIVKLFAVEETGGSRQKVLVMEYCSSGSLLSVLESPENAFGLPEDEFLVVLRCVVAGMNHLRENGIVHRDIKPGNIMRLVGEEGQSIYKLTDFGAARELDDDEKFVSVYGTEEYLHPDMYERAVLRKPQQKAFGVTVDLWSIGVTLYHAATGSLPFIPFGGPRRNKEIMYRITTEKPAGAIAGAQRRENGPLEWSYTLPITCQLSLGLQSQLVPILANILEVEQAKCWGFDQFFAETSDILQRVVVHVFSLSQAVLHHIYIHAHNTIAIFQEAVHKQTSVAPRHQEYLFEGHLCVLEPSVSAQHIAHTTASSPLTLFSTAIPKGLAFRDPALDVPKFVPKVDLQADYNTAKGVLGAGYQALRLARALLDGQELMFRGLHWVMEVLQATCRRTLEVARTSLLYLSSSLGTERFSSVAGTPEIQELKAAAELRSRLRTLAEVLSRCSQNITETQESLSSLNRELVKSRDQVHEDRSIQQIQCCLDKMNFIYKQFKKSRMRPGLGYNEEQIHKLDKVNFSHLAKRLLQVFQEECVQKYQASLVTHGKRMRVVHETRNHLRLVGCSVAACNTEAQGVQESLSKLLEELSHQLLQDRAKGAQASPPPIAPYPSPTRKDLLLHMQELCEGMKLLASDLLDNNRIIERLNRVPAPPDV

[11] = biological target: T4, Inhibitor of nuclear factor kappa-B kinase subunit epsilon (Homo sapiens); conditions: at 1 µM
[12] = biological target: T5, Serine/threonine-protein kinase Nek1 (Homo sapiens) (UniProt Q96PY6); conditions: at 0.1 µM
T5 sequence (whole entry): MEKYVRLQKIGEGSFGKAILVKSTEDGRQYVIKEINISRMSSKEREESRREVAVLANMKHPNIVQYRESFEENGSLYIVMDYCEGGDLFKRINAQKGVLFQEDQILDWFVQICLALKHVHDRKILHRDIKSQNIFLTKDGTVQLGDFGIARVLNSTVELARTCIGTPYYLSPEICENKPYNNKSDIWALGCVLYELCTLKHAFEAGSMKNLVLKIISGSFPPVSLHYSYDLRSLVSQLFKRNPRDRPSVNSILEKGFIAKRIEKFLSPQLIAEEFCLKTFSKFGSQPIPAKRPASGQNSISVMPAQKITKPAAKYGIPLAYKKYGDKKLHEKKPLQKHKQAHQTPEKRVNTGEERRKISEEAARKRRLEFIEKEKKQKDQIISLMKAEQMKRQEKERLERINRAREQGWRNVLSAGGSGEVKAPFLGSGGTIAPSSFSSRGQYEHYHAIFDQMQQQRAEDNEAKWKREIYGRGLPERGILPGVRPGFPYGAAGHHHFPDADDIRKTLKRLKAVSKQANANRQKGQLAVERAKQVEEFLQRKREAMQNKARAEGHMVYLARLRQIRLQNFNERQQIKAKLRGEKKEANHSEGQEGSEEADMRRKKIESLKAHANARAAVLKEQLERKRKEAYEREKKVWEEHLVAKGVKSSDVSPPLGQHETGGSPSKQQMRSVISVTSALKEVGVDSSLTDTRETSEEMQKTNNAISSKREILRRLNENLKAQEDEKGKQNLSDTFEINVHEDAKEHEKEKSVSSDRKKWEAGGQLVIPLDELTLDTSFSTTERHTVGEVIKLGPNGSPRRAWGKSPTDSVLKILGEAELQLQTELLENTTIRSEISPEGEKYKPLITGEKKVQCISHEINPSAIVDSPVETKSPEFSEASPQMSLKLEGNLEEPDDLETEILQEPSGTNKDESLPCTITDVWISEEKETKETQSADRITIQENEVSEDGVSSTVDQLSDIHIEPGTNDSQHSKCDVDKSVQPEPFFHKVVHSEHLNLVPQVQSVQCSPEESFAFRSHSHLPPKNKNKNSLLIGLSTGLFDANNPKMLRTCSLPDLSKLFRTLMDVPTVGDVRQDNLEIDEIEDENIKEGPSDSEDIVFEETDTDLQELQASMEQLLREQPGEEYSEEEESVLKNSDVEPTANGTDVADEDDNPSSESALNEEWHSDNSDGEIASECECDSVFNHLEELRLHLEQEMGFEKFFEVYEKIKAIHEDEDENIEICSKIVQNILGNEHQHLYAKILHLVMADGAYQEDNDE

[13] = biological target: T5, Serine/threonine-protein kinase Nek1 (Homo sapiens); conditions: at 1 µM
[14] = biological target: T6, Serine/threonine-protein kinase Nek2 (Homo sapiens) (UniProt P51955); conditions: at 0.1 µM
T6 sequence (whole entry): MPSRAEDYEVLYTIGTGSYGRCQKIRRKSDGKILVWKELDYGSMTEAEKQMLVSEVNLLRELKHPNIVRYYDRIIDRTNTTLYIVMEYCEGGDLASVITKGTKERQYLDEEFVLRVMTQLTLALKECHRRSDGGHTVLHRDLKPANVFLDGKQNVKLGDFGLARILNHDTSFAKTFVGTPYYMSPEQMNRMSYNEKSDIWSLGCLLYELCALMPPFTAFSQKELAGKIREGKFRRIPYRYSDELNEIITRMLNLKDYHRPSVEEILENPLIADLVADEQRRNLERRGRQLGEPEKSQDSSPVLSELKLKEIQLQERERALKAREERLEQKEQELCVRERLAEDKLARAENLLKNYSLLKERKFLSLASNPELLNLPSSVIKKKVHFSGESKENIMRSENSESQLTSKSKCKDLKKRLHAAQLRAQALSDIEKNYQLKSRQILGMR

[15] = biological target: T6, Serine/threonine-protein kinase Nek2 (Homo sapiens); conditions: at 1 µM
[16] = biological target: Serine/threonine-protein kinase Nek6 (Homo sapiens) (UniProt Q9HC98); conditions: at 0.1 µM
[17] = biological target: Serine/threonine-protein kinase Nek6 (Homo sapiens) (UniProt Q9HC98); conditions: at 1 µM
[18] = biological target: Serine/threonine-protein kinase Nek7 (Homo sapiens) (UniProt Q8TDX7); conditions: at 0.1 µM
[19] = biological target: Serine/threonine-protein kinase Nek7 (Homo sapiens) (UniProt Q8TDX7); conditions: at 1 µM
[20] = biological target: T7, Serine/threonine-protein kinase Nek9 (Homo sapiens) (UniProt Q8TD19); conditions: at 0.1 µM;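 also: reported value is the mean percent inhibition of NEK9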
T7 sequence (whole entry): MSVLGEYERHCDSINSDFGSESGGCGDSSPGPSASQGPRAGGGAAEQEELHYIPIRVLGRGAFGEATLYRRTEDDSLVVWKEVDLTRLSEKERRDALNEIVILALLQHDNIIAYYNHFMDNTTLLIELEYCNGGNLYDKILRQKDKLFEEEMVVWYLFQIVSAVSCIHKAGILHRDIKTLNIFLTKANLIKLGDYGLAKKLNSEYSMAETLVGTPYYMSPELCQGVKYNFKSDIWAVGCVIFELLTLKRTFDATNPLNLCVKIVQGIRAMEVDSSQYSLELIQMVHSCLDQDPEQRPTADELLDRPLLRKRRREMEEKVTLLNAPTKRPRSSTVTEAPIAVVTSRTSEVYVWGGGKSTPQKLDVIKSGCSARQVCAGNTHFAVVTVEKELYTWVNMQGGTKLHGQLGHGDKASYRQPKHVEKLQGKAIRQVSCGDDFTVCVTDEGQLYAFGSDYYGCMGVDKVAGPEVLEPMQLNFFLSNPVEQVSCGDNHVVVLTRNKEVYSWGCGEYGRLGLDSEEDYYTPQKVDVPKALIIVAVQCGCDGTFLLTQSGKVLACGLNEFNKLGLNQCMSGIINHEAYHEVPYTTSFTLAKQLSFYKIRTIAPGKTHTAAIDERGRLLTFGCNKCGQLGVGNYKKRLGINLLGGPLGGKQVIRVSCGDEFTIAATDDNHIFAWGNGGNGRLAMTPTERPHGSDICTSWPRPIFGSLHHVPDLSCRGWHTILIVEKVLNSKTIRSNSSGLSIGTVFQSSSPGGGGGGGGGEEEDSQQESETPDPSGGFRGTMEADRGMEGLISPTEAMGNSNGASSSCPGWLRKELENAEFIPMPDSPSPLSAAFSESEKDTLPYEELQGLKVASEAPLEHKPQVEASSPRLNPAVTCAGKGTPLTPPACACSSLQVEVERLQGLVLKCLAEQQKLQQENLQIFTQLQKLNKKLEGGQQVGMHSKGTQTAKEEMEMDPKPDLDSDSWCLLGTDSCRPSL

Sequence of Serine/threonine-protein kinase Nek7 (Homo sapiens) (Q8TDX7 whole entry, looked up): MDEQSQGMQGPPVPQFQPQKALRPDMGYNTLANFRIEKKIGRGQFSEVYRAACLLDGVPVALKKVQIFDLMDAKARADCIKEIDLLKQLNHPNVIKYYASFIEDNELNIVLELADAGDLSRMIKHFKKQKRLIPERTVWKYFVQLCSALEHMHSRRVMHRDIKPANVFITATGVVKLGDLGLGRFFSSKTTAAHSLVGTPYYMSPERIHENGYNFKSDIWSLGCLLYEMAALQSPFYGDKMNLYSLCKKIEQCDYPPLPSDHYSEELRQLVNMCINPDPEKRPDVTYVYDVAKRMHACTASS
Sequence of Serine/threonine-protein kinase Nek6 (Homo sapiens) (Q9HC98 whole entry): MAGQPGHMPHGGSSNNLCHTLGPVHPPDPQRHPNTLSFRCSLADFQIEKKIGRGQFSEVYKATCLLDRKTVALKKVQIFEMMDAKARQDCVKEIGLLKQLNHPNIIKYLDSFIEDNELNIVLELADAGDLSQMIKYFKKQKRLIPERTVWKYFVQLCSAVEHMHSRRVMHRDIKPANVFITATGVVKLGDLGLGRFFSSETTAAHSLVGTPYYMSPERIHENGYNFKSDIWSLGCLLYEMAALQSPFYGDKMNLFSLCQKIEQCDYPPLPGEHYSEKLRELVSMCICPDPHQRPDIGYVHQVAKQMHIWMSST
Sequence of Casein kinase II subunit alpha (Homo sapiens) (P68400 whole entry, looked up): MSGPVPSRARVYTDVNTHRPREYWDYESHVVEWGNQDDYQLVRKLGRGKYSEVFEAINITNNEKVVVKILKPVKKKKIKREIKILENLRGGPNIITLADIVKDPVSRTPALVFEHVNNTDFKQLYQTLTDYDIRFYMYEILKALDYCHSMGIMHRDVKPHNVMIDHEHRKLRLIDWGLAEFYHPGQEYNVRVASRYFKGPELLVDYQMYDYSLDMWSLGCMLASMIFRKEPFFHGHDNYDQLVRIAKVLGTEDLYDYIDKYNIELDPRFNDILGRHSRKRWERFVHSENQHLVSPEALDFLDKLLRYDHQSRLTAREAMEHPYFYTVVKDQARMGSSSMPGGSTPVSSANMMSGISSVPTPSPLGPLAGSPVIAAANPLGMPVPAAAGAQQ
Sequence of Sphingosine kinase 1 (Homo sapiens) (Q9NYA1 whole entry): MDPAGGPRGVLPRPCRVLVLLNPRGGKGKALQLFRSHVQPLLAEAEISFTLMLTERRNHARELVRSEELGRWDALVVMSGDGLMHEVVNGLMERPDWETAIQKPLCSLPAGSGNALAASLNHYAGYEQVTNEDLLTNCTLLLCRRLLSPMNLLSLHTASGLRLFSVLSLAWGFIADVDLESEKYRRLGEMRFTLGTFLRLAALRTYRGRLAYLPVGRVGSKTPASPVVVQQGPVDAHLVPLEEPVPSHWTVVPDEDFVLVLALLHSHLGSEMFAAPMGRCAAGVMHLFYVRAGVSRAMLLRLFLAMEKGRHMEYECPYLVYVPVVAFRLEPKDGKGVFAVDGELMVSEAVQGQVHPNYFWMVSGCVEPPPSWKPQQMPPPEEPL

Question: Which results are given for NCc1ccc(-c2nc(-c3ccc(Cl)c(O)c3)c(-c3ccncc3)[nH]2)cc1?
Answer: inhibition [1]: -0.71%; inhibition [2]: -0.06%; inhibition [3]: 0%; inhibition [4]: 0.86%; inhibition [5]: 1.53%; inhibition [6]: 3.45%; inhibition [7]: -3.91%; inhibition [8]: 1.08%; inhibition [9]: 0.02%; inhibition [10]: 1.2%; inhibition [11]: -0.03%; inhibition [12]: 0.3%; inhibition [13]: 1.09%; inhibition [14]: -2.48%; inhibition [15]: 0.73%; inhibition [16]: -0.93%; inhibition [17]: -1.57%; inhibition [18]: 1.75%; inhibition [19]: 1.7%; inhibition [20]: 7.64%
